In PubChem BioAssay one finds z-score data, which are given here for 36 molecules.

Values without a mark were called inactive. Active and inactive are the calls of the source.

A short description of this assay: ATP-based viability of Huh7 replicon cells – cell-based, CellTiter-Glo luminescence, basal, 48 h, cytotoxicity control for HCV replication inhibitor project, primary screen (AID 1143).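 Further: Huh7 hepatoma cells carrying a hepatitis C replication reporter with no stimulus; test concentration not given here.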 The conditions noted are these: higher = more signal, called active from +8 up or from −8 down. (In general: A replicon is a self-replicating genome or part of one, used to study replication in cells.)
With `COc1ccc([Si](C)(C)[C@@H]2[C@@H](CCO)O[C@]3(C(=O)N(Cc4ccc(NC(C)=O)cc4)c4ccccc43)[C@H]2C)cc1`, the z-score was -8.01 (active).

For `CCCCC(=C=CC[C@H](O)c1ccccc1OCCO)C[C@H](O)COCc1ccccc1`, the z-score was -1.41.

As for `COC(=O)[C@H]1COC(c2ccc(OCCCO)cc2)=N1`, the z-score was -0.597.

`CC(C)C[C@@H]1NC(=O)[C@H]2C[C@@H](C(=O)NCCCCCCN(C)C)[C@@H](c3cccc(OCCO)c3)N2C1=O`: the z-score is 0.069.

Turning to `O=C1O[C@@H](c2ccccc2)[C@@H](c2ccccc2)N2[C@@H](c3ccccc3OCCO)[C@]3(C(=O)Nc4ccc(C#CCCO)cc43)[C@@H](C(=O)O)[C@H]12`, the z-score is -5.04.

On to `CC(C)NC(=O)[C@@]1(C)c2ccccc2C(=O)N(Cc2cc(F)cc(C(F)(F)F)c2)[C@H]1c1ccc(CO)cc1`, for which the z-score is -0.527.

Turning to `O=C1O[C@@H](c2ccccc2)[C@@H](c2ccccc2)N2[C@@H](c3ccc(OCCO)cc3)[C@]3(C(=O)Nc4ccccc43)[C@@H](C(=O)N3CCN(c4ncccn4)CC3)[C@H]12`, the z-score was -0.704.

`CCc1cc2c(nc1CC)CCN(CCC(C)=NOC[C@@H](O)[C@H]1O[C@@H]3OC(C)(C)O[C@@H]3[C@H]1O)C2`: the z-score is 0.731.

Regarding `C=CC[C@@H]1C=C[C@H](ON=C(C)CCN2CCc3nc(CC)c(CC)cc3C2)[C@@H](CO)O1`, the z-score is -0.667.

For the molecule `CN(C)CCCNC(=O)[C@@H]1c2ccccc2C(=O)N(Cc2cc(F)cc(C(F)(F)F)c2)[C@H]1c1ccc(CO)cc1`, the z-score was -1.77.

For the molecule `O=C1[C@H]2[C@H]3[C@H](O)[C@H](O)CC(=NOC[C@@H](O)COCc4ccco4)[C@H]3CC[C@H]2C(=O)N1c1cccc(Oc2ccccc2)c1`, the z-score was -0.6.

Regarding `CS(=O)(=O)CCOC(=O)C1=CC(CCCO)=CC(c2cccs2)N(Cc2cccc(OC(F)(F)F)c2)C=C1C(=O)OCCS(C)(=O)=O` (stereo unspecified), the z-score is -3.11.

For the molecule `CC(CCC(=O)OC[C@H]1O[C@H](C#Cc2ccccc2)C=C[C@@H]1Oc1ccc(C)cc1)=NO[C@@H](C)c1cn([C@H](CO)Cc2ccccc2)nn1`, the z-score is -2.82.

`COc1ccc(O[C@H]2C=C[C@@H](c3ccccc3)O[C@@H]2COC(=O)CCC(C)=NO[C@@H](C)c2cc(-c3c(C)cc(C)cc3C)no2)cc1`: the z-score was -0.961.

Regarding `CC(C)[C@@H](OCc1ccccc1)[C@H](C)C=NO[C@H](C)c1cn([C@H](CO)Cc2ccccc2)nn1`, the z-score is -1.28.

Take `COc1cccc([C@H]2Oc3ccc(OC)cc3C(=NOC(C)CN3CCCc4nc(C)c(C)cc43)[C@@H]2O)c1` (stereo partly specified): the z-score is -0.252.

As to `O=C1C[C@@H](O)[C@@H](O)[C@@H]2[C@@H]3C(=O)N(C4CCCCC4)C(=O)[C@@H]3CC[C@H]12`, the z-score was 0.406.

Regarding `COc1ccc([Si](C)(C)[C@H]2[C@H](CC(=O)N3CCC[C@H]3CO)O[C@@]3(C(=O)N(Cc4cccc(N5C(=O)COc6ccccc65)c4)c4ccccc43)[C@@H]2C)cc1`, the z-score is -2.16.

As to `CC(C)NC(=O)[C@@]1(c2ccc([N+](=O)[O-])cc2)CC(=O)N(CC23CC4CC(CC(C4)C2)C3)[C@@H]1c1ccc(CO)cc1I`, the z-score was -5.69.

As for `C=CCOC(=O)[C@H]1[C@@H]2C(=O)O[C@@H](c3ccccc3)[C@@H](c3ccccc3)N2[C@@H](c2ccc(OCCOC(=O)[C@H]3C[C@H]4C(=O)N5CCC[C@H]5C(=O)N4[C@H]3c3cccc(OCCO)c3)cc2)[C@]12C(=O)Nc1ccc(I)cc12`, the z-score is 0.156.

In the case of `CC(C)CN1CCc2nc(-c3ccccc3)c3c(c2CC1)CO[C@@H](C)C3`, the z-score is -0.388.

With `CC(C)OC(=O)C=C1C[C@@H](c2ccc(C#N)cc2)O[C@@H](c2ccc(C#N)cc2)O1`, the z-score is -2.6.

As for `C=CC[C@@H]1C=C[C@H](ON=C[C@@H](OC)[C@H](C)C=CCC(=O)OC)[C@@H](CO)O1`, the z-score is 0.669.

As to `CN1C(=O)C2C(C1=O)C1C=C(CCCO)C2C(c2ccc(CN3CCCC3)cc2)N1C` (stereo unspecified), the z-score is -0.202.

Consider `COCC(=C=CC[C@@H](O)c1ccccc1OCCO)CCO`, for which the z-score was 0.0309.

For the molecule `COCCOC(=O)N1C(=O)[C@@]2(c3cc(C#CCNC(N)=O)ccc31)[C@H](c1ccc(O)cc1)N1[C@H](c3ccccc3)[C@H](c3ccccc3)OC(=O)[C@H]1[C@@H]2C(=O)N1CCCCCCC1`, the z-score is -0.446.

As for `C=C(/C(=C/C[C@H](OC(=O)c1ccncc1)c1ccc(OCCO)cc1)c1cnc2ccccc2c1)C(C)C`, the z-score is -2.02.

Consider `Cc1cc2c(c(=O)o1)[C@H](O)[C@H]1O[C@H]1C2=O`, for which the z-score is -2.97.

As to `COC(=O)[C@@H]1CC[C@H](C)[C@@H](c2ccc(C)cc2)N1C(=O)c1ccc(C=NOC[C@@H](O)COCc2ccco2)cc1`, the z-score was -1.83.

`CO[C@@H]1COC(=O)[C@H](C)NC(=O)[C@@H](C)COC(=O)CCC[C@H]1C`: the z-score was -0.639.

For `CC(C)c1ccc(NN2C(C(O)c3ccc4c(c3)OCO4)C=CC3C(=O)N(c4ccccc4)C(=O)C32)cc1` (stereo unspecified), the z-score was -0.0997.

Consider `CCOC(=O)[C@H](Cc1ccccc1)NC(=O)CCC1CC(OC(=O)NCc2ccc3c(c2)OCO3)CC2(CCCC(COC(=O)NCc3ccccc3)O2)O1` (stereo partly specified), for which the z-score is -0.256.

For the molecule `CC(C)(C)OC(=O)CC[C@]1(C(=O)NCc2ccccc2)N=C(c2ccc(OCCCO)cc2)O[C@H]1c1ccccc1`, the z-score was -3.16.

Turning to `Cc1ccc(C2CC=C(C(=O)O)CN2S(=O)(=O)c2ccc(C)cc2)cc1` (stereo unspecified), the z-score was 0.0273.

With `CC[C@@H](c1ccccc1)n1c(=O)n2n(c1=O)[C@H]1[C@H](O)[C@@H]3O[C@@H]3C(=NOCC=C(C)CCC=C(C)C)[C@H]1CC2`, the z-score is -1.53.

As to `CC(CCC(=O)OC[C@H]1O[C@H](C#Cc2ccccc2)C=C[C@@H]1Oc1ccc(C)cc1)=NOC[C@@H](O)COCc1ccco1`, the z-score is -0.204.
